18 molecules from PubChem BioAssay (EPA / NIEHS) can be followed below.

Common to all, as to settings: mRNA level, 48 h; actives raise or lower the signal
Read-out in assay [1]: Glutamate-cysteine ligase regulatory (GCLM), GCLM (gene 2730)
Nature of the assay: LTEA_HepaRG_GCLM: Life Technologies and Expression Analysis (LTEA) Assay for Glutamate-cysteine ligase regulatory (GCLM) using HepaRG (AID 2283500). In short, it runs like this: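 Differentiated HepaRG cells exposed 48 h in serum-free induction medium to eight half-log concentrations up to 100 uM (0.5% DMSO). GCLM mRNA by TaqMan qRT-PCR, normalized to ACTB, GAPDH and POLR2A; bidirectional fit versus DMSO.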

Read-out in assay [2]: Glutathione S-transferase M3 (GSTM3), GSTM3 (gene 2947)
As to the kind of experiment: LTEA_HepaRG_GSTM3: Life Technologies and Expression Analysis (LTEA) Assay for Glutathione S-transferase M3 (GSTM3) using HepaRG (AID 2283501). In short, it runs like this:
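Expression of GSTM3 is determined by qRT-PCR in human liver HepaRG cells treated 48 h with an 8-point half-log range from 100 uM in 0.5% DMSO.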

Read-out in assay [3]: Heat shock 70 kDa protein 1 (HSPA1A), gene 3303
As to the kind of experiment: LTEA_HepaRG_HSPA1A: Life Technologies and Expression Analysis (LTEA) Assay for Heat shock 70 kDa protein 1 (HSPA1A) using HepaRG (AID 2283502). In short, it runs like this:
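Human HepaRG cells in serum-free induction medium were exposed in duplicate for 48 h to 8 half-log concentrations, highest 100 uM, in 0.5% DMSO. HSPA1A mRNA read by TaqMan qRT-PCR, normalized to ACTB, GAPDH, POLR2A, fitted bidirectionally against DMSO.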

Read-out in assay [4]: Hypoxia-inducible factor 1-alpha (Homo sapiens) (UniProt Q16665)
Nature of the assay: LTEA_HepaRG_HIF1A: Life Technologies and Expression Analysis (LTEA) Assay for Hypoxia-inducible factor 1 (HIF1A) Trancription factor using HepaRG (AID 2283503). In short, it runs like this:
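Differentiated HepaRG cells in serum-free induction medium exposed 48 h, in duplicate, to 8-point half-log series from 100 uM in 0.5% DMSO. HIF1A mRNA measured by TaqMan qRT-PCR, normalized to ACTB/GAPDH/POLR2A, fitted bidirectionally versus DMSO.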

Read-out in assay [5]: 3-Hydroxy-3-Methylglutaryl-CoA Synthase 2 (HMGCS2), HMGCS2 (gene 3158)
As to the kind of experiment: LTEA_HepaRG_HMGCS2: Life Technologies and Expression Analysis (LTEA) Assay for 3-Hydroxy-3-Methylglutaryl-CoA Synthase 2 (HMGCS2) using HepaRG (AID 2283504). In short, it runs like this:
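This steatosis marker was read as HMGCS2 mRNA change in HepaRG cells treated 48 h with up to 100 uM chemical. Normalisation used housekeeping genes; activity in either direction was fitted relative to 0.5% DMSO vehicle.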

Read-out in the next assay: HGF (gene 3082)
As to the kind of experiment: LTEA_HepaRG_HGF: Life Technologies and Expression Analysis (LTEA) Assay for Hepatocyte Growth Facto (HGF) using HepaRG (AID 2283505). Put shortly: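 Using HepaRG monolayers kept in 0.5% DMSO, chemicals were tested in duplicate over eight half-log concentrations from 100 uM for 48 h. Endpoint: HGF mRNA change relative to DMSO, normalized to ACTB/GAPDH/POLR2A.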

Read-out in assay [6]: Insulin Like Growth Factor 1 (IGF1), IGF1 (gene 3479)
Nature of the assay: LTEA_HepaRG_IGF1: Life Technologies and Expression Analysis (LTEA) Assay for Insulin Like Growth Factor 1 (IGF1) using HepaRG (AID 2283506). Put shortly:
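Differentiated HepaRG cells in serum-free induction medium, exposed 48 h in duplicate to 8 half-log concentrations up to 100 uM in 0.5% DMSO. IGF1 mRNA by Fluidigm qRT-PCR, normalised to ACTB, GAPDH and POLR2A.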

Read-out in assay [7]: Intercellular Adhesion Molecule 1 (ICAM1), ICAM1 (gene 3383)
As to the kind of experiment: LTEA_HepaRG_ICAM1: Life Technologies and Expression Analysis (LTEA) Assay for Intercellular Adhesion Molecule 1 (ICAM1) using HepaRG (AID 2283507). In short, it runs like this:
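Using the human liver line HepaRG, compounds are tested in duplicate over 48 h at concentrations up to 100 uM. Expression is determined by TaqMan qRT-PCR, normalized to endogenous controls, and analysed relative to 0.5% DMSO vehicle.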

Read-out in assay [8]: Insulin-like growth factor-binding protein 1 (IGFBP1), IGFBP1 (gene 3484)
As to the kind of experiment: LTEA_HepaRG_IGFBP1: Life Technologies and Expression Analysis (LTEA) Assay for Insulin-like growth factor-binding protein 1 (IGFBP1) using HepaRG (AID 2283508). Put shortly:
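HepaRG, 48 h, 8 conc. (max 100 uM, half-log), duplicates, 0.5% DMSO. Readout: TaqMan qRT-PCR, ACTB/GAPDH/POLR2A normalisation. Fit: bidirectional vs DMSO.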

Read-out in assay [9]: Interleukin 6 (IL6), IL6 (gene 3569)
As to the kind of experiment: LTEA_HepaRG_IL6: Life Technologies and Expression Analysis (LTEA) Assay for Interleukin 6 (IL6) using HepaRG (AID 2283509). Put shortly:
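HepaRG, ~100,000 cells/well, 48 h pre-culture; serum-free induction medium; cmpd 8-pt half-log from 100 uM, 0.5% DMSO, duplicate, 48 h. Lysis in RLT, TaqMan qRT-PCR; gain or loss vs DMSO.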

Active and inactive are the calls of the source. How the source made its calls: active means hit-call score of the fitted dose curve at least 0.9, where 1 is the maximum; inactive means score below 0.9.

Chain of Hypoxia-inducible factor 1-alpha (Homo sapiens) (Q16665 whole entry, looked up): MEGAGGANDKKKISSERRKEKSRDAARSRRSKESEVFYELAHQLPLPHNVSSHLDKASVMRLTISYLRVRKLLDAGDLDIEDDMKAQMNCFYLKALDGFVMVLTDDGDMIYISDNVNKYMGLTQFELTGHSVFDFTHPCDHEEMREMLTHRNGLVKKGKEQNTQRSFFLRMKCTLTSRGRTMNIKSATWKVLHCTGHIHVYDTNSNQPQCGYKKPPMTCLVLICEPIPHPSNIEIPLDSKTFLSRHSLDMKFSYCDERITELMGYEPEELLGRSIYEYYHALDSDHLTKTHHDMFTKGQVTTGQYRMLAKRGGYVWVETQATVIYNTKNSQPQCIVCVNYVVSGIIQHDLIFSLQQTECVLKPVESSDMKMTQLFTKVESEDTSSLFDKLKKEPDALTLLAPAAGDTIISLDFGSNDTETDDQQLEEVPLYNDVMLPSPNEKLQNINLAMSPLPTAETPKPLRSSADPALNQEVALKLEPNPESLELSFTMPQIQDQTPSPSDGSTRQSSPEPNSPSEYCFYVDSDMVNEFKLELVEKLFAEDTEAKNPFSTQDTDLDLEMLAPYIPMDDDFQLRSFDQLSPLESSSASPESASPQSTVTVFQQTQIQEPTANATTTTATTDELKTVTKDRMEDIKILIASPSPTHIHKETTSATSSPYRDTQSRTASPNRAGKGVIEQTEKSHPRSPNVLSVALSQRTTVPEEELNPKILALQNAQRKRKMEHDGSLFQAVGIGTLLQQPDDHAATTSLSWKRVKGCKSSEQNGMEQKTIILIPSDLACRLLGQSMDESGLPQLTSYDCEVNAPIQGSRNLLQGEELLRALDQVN

Turning to `CC(C)N1C(=O)c2ccccc2NS1(=O)=O`, the molecule was called inactive (in [1]; in assay [2]; in assay [3]; in [4]; in assay [5]; in the assay with HGF (gene 3082)). Besides, the call in assay [6], in [7], in [8] and in assay [9] was inactive.
With `COC(=O)NS(=O)(=O)c1ccc(N)cc1`, the result (in assay [1]; in [2]; in assay [3]; in assay [4]; in assay [5]; with HGF (gene 3082)) was inactive. In addition, the molecule was classed as inactive in [6], in [7], in assay [8] and in assay [9].
Take `COCC(=O)N(c1c(C)cccc1C)C(C)C(=O)OC` (stereo not given): the result (in [1]; in assay [2]; in [3]; in assay [4]; in [5]; with HGF (gene 3082)) was inactive. For the same molecule, the outcome in assay [6], in assay [7], in assay [8] and in assay [9] was inactive.
Consider `Nc1cnn(-c2ccccc2)c(=O)c1Cl`, for which the outcome (in assay [1]; in assay [2]; in [3]; in [4]; in [5]; in the assay with HGF (gene 3082)) was inactive. Also, the result in assay [6], in assay [7], in assay [8] and in assay [9] was inactive.
For `CN/C(=N\[N+](=O)[O-])NCc1cnc(Cl)s1`, the call (in assay [1]; in [2]; in [3]; in assay [4]; in [5]; with HGF (gene 3082)) was inactive. Besides, the outcome in assay [6], in assay [7], in assay [8] and in assay [9] was inactive.
Broadly, the AC50 is the concentration giving half of the maximal activity seen. Take `O=C(Nc1ccccc1-c1ccc(Cl)cc1)c1cccnc1Cl`: the outcome (in assay [1]; in assay [2]; in assay [3]; in assay [4]; with HGF (gene 3082); in assay [7]) was inactive. Besides, the call in assay [8] and in assay [9] was inactive. Besides, the AC50 in [5] and in assay [6] was 52.5 µM (active) in each case.
For `Cn1c(-c2ccccc2)cc(-c2ccccc2)[n+]1C`, the result (in assay [1]; in assay [4]; in the assay with HGF (gene 3082); in assay [7]; in assay [9]) was inactive. In addition, the AC50 in [2] is 85.7 µM (active); in assay [3], 40.2 µM (active); in assay [5], 35 µM (active); in assay [6], 13.4 µM (active); in assay [8], 50 µM (active).
Turning to `CCOP(=S)(OCC)Oc1nc(Cl)n(C(C)C)n1`, the call (in [1]; in [2]; in [3]; in [4]; in the assay with HGF (gene 3082); in assay [7]) was inactive. Also, the result in assay [9] was inactive. Further, the results for the AC50 in assay [5], in [6] and in assay [8] were 17.2 µM (active), 18.9 µM (active) and 1.57 µM (active), respectively.
For the molecule `CCCCC(O)(Cn1cncn1)c1ccc(Cl)cc1Cl` (stereo not given), the outcome in assay [1] was inactive. Further, the AC50 in [2] is 82.6 µM (active); in [3] it was 18.8 µM (active); in assay [4], 80.6 µM (active); in [5], 77.9 µM (active); with HGF (gene 3082) it was 75.3 µM (active); in [6], 75.1 µM (active). Besides, the AC50 in assay [7] was 83.9 µM (active); in [8], 79.3 µM (active); in assay [9], 72 µM (active).
With `CC(C)Oc1cccc(NC(=O)c2ccccc2C(F)(F)F)c1`, the outcome (in [1]; in assay [2]; in assay [3]; in assay [4]; in assay [5]; in the assay with HGF (gene 3082)) was inactive. In addition, the outcome in assay [7], in assay [8] and in assay [9] was inactive. The AC50 in assay [6] is 80.9 µM (active).
As to `CCOP(=O)(OCC)Oc1nc(Cl)c(Cl)cc1Cl`, the outcome (in [1]; in [2]; in assay [3]; in the assay with HGF (gene 3082); in [6]; in [7]) was inactive. In addition, the call in assay [8] and in assay [9] was inactive. The AC50 in [4] is 49.8 µM (active); in [5], 84.8 µM (active).
`CCCCC(C#N)(Cn1cncn1)c1ccc(Cl)cc1` (stereo not given): the result (in assay [1]; in assay [2]; in [3]; in [4]; in the assay with HGF (gene 3082); in assay [7]) was inactive. The result in [8] and in [9] was inactive. For the same molecule, the AC50 in assay [5] was 78.1 µM (active); in assay [6], 68.7 µM (active).
As to `OC(c1ccc(Cl)cc1)(c1ccc(Cl)cc1)C(Cl)(Cl)Cl`, the outcome (in [1]; in assay [4]; with HGF (gene 3082)) was inactive. Also, the AC50 in assay [2] is 81.2 µM (active); in [3] it was 89.3 µM (active); in assay [5] it was 80.1 µM (active); in assay [6] it was 50 µM (active); in [7], 77.6 µM (active); in assay [8] it was 73.6 µM (active). Also, the AC50 in assay [9] was 76.6 µM (active).
In the case of `CCOC(=O)C(C)OC(=O)c1cc(Oc2ccc(C(F)(F)F)cc2Cl)ccc1[N+](=O)[O-]` (stereo not given), the result (in assay [1]; in [2]; in assay [3]; in assay [4]; with HGF (gene 3082); in [7]) was inactive. For the same molecule, in assay [8], the result was inactive. Besides, the results for the concentration at half-maximal activity (AC50) in [5], in assay [6] and in assay [9] were 1.38 µM (active), 21 µM (active) and 9.92 µM (active), respectively.
`O=c1n(Cl)c(=O)n(Cl)c(=O)n1Cl`: the call (in [1]; in assay [2]; in assay [3]; in assay [4]; in [5]; with HGF (gene 3082)) was inactive. Besides, the call in assay [6], in assay [7], in assay [8] and in assay [9] was inactive.
As to `CCNP(=S)(OC)O/C(C)=C/C(=O)OC(C)C` (stereo not given), the half-maximal activity concentration (AC50) in [1] is 9.92 µM (active); in [5], 25.8 µM (active); in assay [6] it was 50 µM (active). Also, the molecule was called inactive (in [2]; in assay [3]; in [4]; with HGF (gene 3082); in assay [7]; in [8]). For the same molecule, the outcome in assay [9] was inactive.
For `CCSC(=O)N1CCCCCC1`, the call (in [1]; in [2]; in assay [3]; in assay [4]; in assay [5]; in the assay with HGF (gene 3082)) was inactive. Also, the call in assay [6], in assay [7], in assay [8] and in assay [9] was inactive.
Regarding `Cc1cnc(C2=NC(C)(C(C)C)C(=O)N2)c(C(=O)O)c1` (stereo not given), the call (in [1]; in [2]; in assay [3]; in assay [4]; in assay [5]; with HGF (gene 3082)) was inactive. Further, the result in assay [6], in [7], in assay [8] and in assay [9] was inactive.
